From ChEMBL document CHEMBL4513146, “CO-ADD screening of Karazin Kharkiv National University (Ukraine) compounds”
Measured potencies and affinities stand elsewhere.

Tests used:
Staphylococcus aureus = details: Concentration 32 ug.mL-1;; ASSAY_TEST Inhibition of Bacterial Growth; detection method Absorption (OD600); MEDIA CAMHB; plate type 384well; NBS; CORNING #3640; time 18 hr
Escherichia coli = details: Concentration 32 ug.mL-1;; ASSAY_TEST Inhibition of Bacterial Growth; detection method Absorption (OD600); MEDIA CAMHB; plate type 384well; NBS; CORNING #3640; time 18 hr

Compound	Inhibition (Staphylococcus aureus) [%]	Inhibition (Escherichia coli) [%]
CC(C)Cn1c(=O)c2sccc2n2c(=O)n(Cc3ccccc3Cl)nc12	2.13	-6.09
CC(C)c1nnc2c(=O)n(CC(=O)Nc3ccc(Cl)cc3)c3ccccc3n12	11.52	1.04
Cc1ccc(Sc2nccn3c(=O)n(CC(=O)Nc4ccc(F)c(Cl)c4)nc23)c(C)c1	-12.28	-15.97
CC(C)Sc1ccc2nn(CC(=O)Nc3ccc(F)cc3Cl)c(=O)n2n1	-4.06	-3
COc1ccc(NC(=O)Cn2nc3ccc(SCc4ccc(Cl)cc4)nn3c2=O)cc1OC	0.34	-7.61
COc1cccc(CNC(=O)CCc2nnc3ccc(-c4ccc(C)cc4)nn23)c1	16.4	-0.37
O=C(Cn1nc2ccc(Sc3ccccc3)nn2c1=O)N1CCN(c2ccc(F)cc2)CC1	9.78	1.58
O=C(Cn1nc2c3cc(-c4ccc(Cl)cc4)nn3ccn2c1=O)NCc1ccccc1	12.1	4.95
CSc1cccc(NC(=O)Cn2nc3ccc(SC4CCCCC4)nn3c2=O)c1	-9.19	-2.76
O=C(Cn1nc2c(SCc3ccccc3)nccn2c1=O)NCc1ccccc1	-16.25	-19.33
COc1ccc(NC(=O)Cn2nc3c(N4CCCC(C)C4)nccn3c2=O)cc1OC (centres undefined)	-18.12	-13.91
Cc1ccc(-n2ccn3c(=O)n(Cc4cccc(Cl)c4)nc3c2=O)cc1C	7.38	0.11
COC(=O)c1ccc(NC(=O)Cn2nc3c4cc(-c5ccc(Cl)cc5)nn4ccn3c2=O)cc1	1.97	4.04
COc1ccc2[nH]cc(C(=O)CSc3nnc4c(=O)n(-c5cccc(Cl)c5C)ccn34)c2c1	18.84	2.67
Cc1cccc(CN(c2cccc(F)c2)S(=O)(=O)c2ccc3nncn3c2)c1	-2.24	-9.18
COc1cccc(-n2ccn3c(SCC(=O)c4c(C)[nH]c5ccccc45)nnc3c2=O)c1	10.32	-7.21

Compound	Inhibition (Staphylococcus aureus) [%]	Inhibition (Escherichia coli) [%]
CC(C)Cc1ccc(S(=O)(=O)Nc2ccc3nncn3n2)cc1	13.61	2.12
O=S(=O)(c1ccc2nncn2c1)N(Cc1cc(F)cc(F)c1)c1cc(F)cc(F)c1	-5.61	-4.65
CC(C)CCn1c(=O)c2sccc2n2c(=O)n(Cc3c(F)cccc3Cl)nc12	13.63	0.76
Cc1cc(C)c(NC(=O)Cn2nc3n(C)c(=O)c4c(c(-c5ccccc5)cn4C)n3c2=O)c(C)c1	6.14	1.74
CC(=O)c1ccc(NC(=O)Cn2nc3ccc(Sc4ccccc4)nn3c2=O)cc1	5.54	-7.82
COC(=O)c1ccc(NC(=O)Cn2nc3c(Oc4ccccc4)nccn3c2=O)cc1	1.06	-10.41
Cc1ccc(-c2cc3c4nn(CC(=O)Nc5c(C)cccc5C)c(=O)n4ccn3n2)cc1	9.95	0.29
CCCCOc1ccc(-c2cc3c4nnc(SCC(=O)N(C)c5ccc(F)cc5)n4ccn3n2)cc1	-20.91	-5.6
COc1cccc(NC(=O)Cn2nc3c(Sc4ccccc4)nccn3c2=O)c1	6.76	0.48
COc1ccc(N(Cc2ccc(OC)c(F)c2)S(=O)(=O)c2ccc3nncn3c2)cc1	2.98	-0.06
COc1ccc(-c2cc3c4nnc(SCC(=O)Nc5ccc(C)c(F)c5)n4ccn3n2)cc1	0.86	-1.39
CCOc1ccc(-c2nc(CSc3nc4ccccc4n4c(C)nnc34)c(C)o2)cc1	7.53	1.84
CCOc1ccc(-n2ccn3c(SC(CC)C(=O)Nc4ccc(C(C)C)cc4)nnc3c2=O)cc1 (centres undefined)	5.33	-6.24
Cc1ccc(Oc2nccn3c(=O)n(CC(=O)N4CCN(c5ccc(F)cc5)CC4)nc23)cc1	10.18	1.45
COc1cccc(CNC(=O)CSc2nnc3c(=O)n(-c4cccc(OC)c4)ccn23)c1	1.1	0.96
COc1ccc(NC(=O)Cn2nc3c4cc(-c5ccc(C)c(C)c5)nn4ccn3c2=O)c(OC)c1	-8.81	-14.02
